For 40 molecules, growth results are on record in PubChem BioAssay (NCI).

About 83,000 compounds went through this panel and 20% of them were active in at least one assay; those are over-represented in the sample as a whole.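 Each cell line was grown in a 96-well plate and treated with one concentration of compound for 48 hours. Values below 10 were considered active.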 Active and inactive are the calls of the source.

This experiment has as its system CAKI-1 renal. Briefly: NCI-60 one-dose screen, 48 h (100 = growth as untreated, 0 = no growth, -100 = all killed). The settings on record: 10 µM unless noted.
As to `C[n+]1ccc(CCc2c[nH]c3ccccc23)cc1`, the growth was 92.6% (inactive).

For `O=C(CI)NC(=O)NC(=O)NCc1ccccc1`, the growth is 5.31% (active).

As for `O=C1/C=C/[C@@H](O)[C@@H]2C[C@@H](O)C[C@H]2/C=C/CCC[C@@H](O)CCO1`, the growth was 83.7% (inactive).

With `CC/C=C\C[C@H](O)C/C=C1/C(=O)C=C[C@@H]1C/C=C\CCCC(=O)O`, the growth was 83.9% (inactive).

On to `CCCCNC(=O)c1cc([N+](=O)[O-])cc(C2CCCCC2)c1O`, for which the growth is 35.3% (inactive).

With `CC(=C(c1ccc(OCCN2CCCCC2)cc1)c1ccc(OCCN2CCCCC2)cc1)c1ccc(Cl)cc1`, the growth was -98.4% (active).

On to `S=C(c1ccc2c(c1)OCO2)N1CCN(c2cccc(Cl)c2)CC1`, for which the growth was 15.5% (inactive).

As for `COc1ccc(/C(C)=C(/c2ccc(OCCCN(C)C)cc2)c2ccc(OC(=O)c3ccccc3)cc2)cc1`, the growth was 89.7% (inactive).

As for `Cc1c(CC(=S)N2CCOCC2)nnn1-c1cccc(C(F)(F)F)c1`, the growth is 93.2% (inactive).

`COc1cccc(/C=C/C(=O)c2cc3c(N)c(C(=O)Nc4cccc5ccccc45)sc3nc2C)c1`: the growth is 17.2% (inactive).

For `COc1cc(OC)c2sc(-c3ccc(-n4cncc4-c4cc(OC)c(OC)c(OC)c4)cc3)nc2c1`, the growth was 24.3% (inactive).

As to `COC(=O)C(Cc1ccccc1)NC(=O)c1ccc(NC(=O)c2[nH]c(C)c(Cl)c2Cl)c(OC(C)C)c1` (stereo not given), the growth is 90% (inactive).

As for `O=C(N/N=C\c1cccc([N+](=O)[O-])c1)N/N=C/c1cccc([N+](=O)[O-])c1`, the growth is 95.8% (inactive).

Take `COc1ccccc1N(C(C)=O)C1=C(Cl)C(=O)c2ccccc2C1=O`: the growth is 10.6% (inactive).

For `COc1cccc(CNc2c3ccccc3nc3ccccc23)c1`, the growth was 35.7% (inactive).

In the case of `NC1(CO)COC(c2ccccc2)OC1` (stereo not given), the growth was 103% (inactive).

For `CO[C@H](C(=O)[C@@H](O)[C@@H](C)O)[C@@H]1Cc2cc3cc(O[C@H]4C[C@@H](O[C@H]5C[C@@H](O)[C@H](O)C(C)O5)[C@H](O)C(C)(O)O4)cc(O)c3c(O)c2C(=O)[C@H]1O[C@H]1C[C@@H](O[C@H]2C[C@@H](O[C@H]3C[C@@H](OC)[C@H](O)C(C)O3)[C@@H](O)C(C)O2)[C@H](O)C(C)O1` (stereo not given in full), the growth is 68.9% (inactive).

As for `N#Cc1c(-c2ccccc2)nc(SCC(O)CN2CCOCC2)nc1N1CCOCC1` (stereo not given), the growth is 37.4% (inactive).

With `COc1cc(-c2nc3cc(Cl)c(Cl)cc3[nH]2)ccc1OCC(=O)N=Nc1c(O)[nH]c2ccc(Cl)cc12`, the growth is 15.2% (inactive).

As for `CNC(=O)c1ccccc1Nc1nc(Nc2cc(OC)c(OC)c(OC)c2)ncc1Br`, the growth was 2.5% (active).

Consider `C=C(C)[C@@H]1CC[C@]2(C(N)=O)CC[C@]3(C)[C@H](CC[C@@H]4[C@@]5(C)CC[C@H](OCCC#N)C(C)(C)[C@@H]5CC[C@]43C)[C@@H]12`, for which the growth is 64.5% (inactive).

In the case of `N#C/C(=C\C=C\c1ccc(-c2cc(Cl)ccc2Cl)o1)c1nc2ccccc2s1`, the growth was 75.1% (inactive).

`COc1ccc(/C=C/C(c2cc(OC)c(OC)c(OC)c2)n2ccnc2)cc1O` (stereo not given): the growth was 60.2% (inactive).

As for `Cc1ccc2nc(/C(C#N)=C(/CCCO)NC(Cc3ccccc3)C(=O)OCc3ccccc3)[nH]c(=O)c2c1` (stereo not given), the growth is 90.2% (inactive).

As to `N#C/C(=C\c1ccc(-c2cccc(C(F)(F)F)c2)o1)c1ccccc1`, the growth is 69% (inactive).

With `O=C(NC1CC(F)C1)c1cc2cccnc2n1-c1ccc(Cl)c(Cl)c1` (stereo not given), the growth is 84.4% (inactive).

Turning to `CCNC(=O)Oc1ccc(/C(=C(/CC)Cc2ccccc2)c2ccc(OCCN3CCCC3)cc2)cc1`, the growth was 96.8% (inactive).

`COc1cc(C2C(C(=O)OCc3ccccc3)=C(C)NC(C)=C2C(=O)OCc2ccccc2)cc(OC)c1OC`: the growth was 26.2% (inactive).

As for `CN(Cc1cc(Br)cc(Br)c1O)Cc1cc(Br)cc(Br)c1O`, the growth is 24.6% (inactive).

For the molecule `Cc1c2cccnc2c(C)c2c1c1cc(CO)ccc1n2C`, the growth was 7.09% (active).

Regarding `S=c1[nH]c(=S)c2c(-c3ccccc3)c(-c3ccccc3)oc2[nH]1`, the growth was 101% (inactive).

`CCC1S/C(=N\N=C(\C)c2cc3cc(Cl)ccc3o2)N(c2ccccc2)C1=O` (stereo not given): the growth is 60.1% (inactive).

For `CCN(CC)Cc1cc(Nc2ccnc3cc(Cl)ccc23)ccc1O`, the growth is 88.3% (inactive).

As to `CCOC(=O)C(Cc1ccc(OC)cc1)C(=O)OCC`, the growth was -14.2% (active).

For `CC1(C)CC[C@]2(C(=O)N[C@H](CO)Cc3ccccc3)CC[C@]3(C)C(=CC[C@@H]4[C@@]5(C)CCCNC(C)(C)[C@@H]5CC[C@]43C)[C@@H]2C1`, the growth was 77.3% (inactive).

For the molecule `CC(C)(C)n1cc(-c2ccnc(NCCNS(=O)(=O)c3ccc(O)cc3)c2)c(-c2cccc(O)c2)n1`, the growth is 103% (inactive).

In the case of `CC1(C)C(N)=Nc2cc(OCCCN3Cc4ccccc4C3)c(OCC3CC3)cc21`, the growth is 52.5% (inactive).

Consider `CCOC(=O)C(=CNc1cnc(Nc2ccc(N3CCOCC3)cc2)nc1Oc1ccc(OC)cc1)C(=O)OCC`, for which the growth is 25.1% (inactive).

Turning to `O=C(Nc1ccccc1O)c1ccc(CNC(=O)c2ccsc2Nc2ccnc(C(F)(F)F)c2)cc1`, the growth is 9.72% (active).

Turning to `CC(=O)ON1CCCC(P(=O)(OCCSC(=O)C(C)(C)C)OCCSC(=O)C(C)(C)C)C1=O` (stereo not given), the growth is 24% (inactive).
